# Results with a measured potency or affinity are listed apart. A number with no mark means an inactive call. Calls of active or inactive are those of the source. How the calls were made is not given here.
# Assay: toxicity to A549 lung cells – cell-based, plate reader, dry powder, set 6, cytotoxicity control, dose response (AID 743312)
# Conditions: series mostly up to 26 µM; activity change, negative = cytotoxicity: at the top concentration
Structure (SMILES),"activity change, negative = cytotoxicity [%]",outcome
O=S(=O)(c1ccc(OCCn2cnc3ccccc32)cc1)N1CCOCC1,22.3,–
CC(C)Oc1ccc(OCCn2c(=S)[nH]c3ccccc32)cc1,-2.95,–
COc1ccccc1OCCn1c(SC)nc2ccccc21,4.85,–
COc1ccccc1OCCn1c(=S)[nH]c2ccccc21,22.9,–
CSc1nc2ccccc2n1CCOc1cc(C)ccc1C(C)C,-10.7,–
OCc1nc2ccccc2n1CCOc1ccccc1,-16.5,–
Cc1cccc(OCCn2c(=S)[nH]c3cc(F)ccc32)c1,-13.9,–
CSc1nc2ccccc2n1CCOc1ccc(C)cc1,31.9,–
Cc1cccc(OCCn2c(=S)[nH]c3c(F)cccc32)c1,–,inactive
CCSc1nc2ccccc2n1CCOc1ccccc1,-4.67,–
c1ccc2c(c1)ncn2CCOc1ccc2c(c1)CCC2,-25.2,–
Cc1ccc2c(c1)[nH]c(=S)n2CCOc1ccccc1,14,–
Cc1ccc(C(C)C)c(OCCn2c(N)nc3ccccc32)c1,-5.89,–
Clc1ccccc1OCCn1cnc2ccccc21,16,–
CS(=O)(=O)c1ccc(OCCn2cnc3ccccc32)cc1,47.3,–
S=c1[nH]c2cc(Cl)ccc2n1CCOc1ccccc1,-10.2,–
Cc1ccc(OCCn2cnc3ccccc32)c(C)c1,6.48,–
Cc1cccc(OCCn2cnc3ccccc32)c1,28.1,–
c1ccc(COc2ccc(OCCn3cnc4ccccc43)cc2)cc1,-10.8,–
Cc1cc2ncn(CCOc3ccccc3)c2cc1C,-2.58,–
Clc1ccc(OCCn2cnc3ccccc32)c(Cl)c1,20.7,–

# — PubChem BioAssay AID743312 (Broad Institute, 2014)
